From PubChem BioAssay (NCI)
Compounds without any hit were thinned out: in the full panel of roughly 83,000, 20% have a hit.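 A percent growth of 40 corresponds to 60% growth inhibition; 0 means no net growth; -100 means all cells died. Active threshold: below 10.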 Unmarked numbers belong to inactive results. Active and inactive are the calls of the source.

Tests used:
Assay in all cases: NCI-60 one-dose screen, 48 h (100 = growth as untreated, 0 = no growth, -100 = all killed)
Details in all cases: 10 µM
[1] = system: SK-MEL-2 melanoma
[2] = system: EKVX NSCLC
[3] = system: SN12C renal
[4] = system: UO-31 renal
[5] = system: TK-10 renal
[6] = system: ACHN renal
[7] = system: CAKI-1 renal
[8] = system: A498 renal
[9] = system: CCRF-CEM leukemia
[10] = system: MOLT-4 leukemia

For `O=c1[nH]c2ccc(Cl)cc2cc1CSc1ccc(Nc2nccc(-c3ccc4ccccc4c3)n2)cc1`, the growth [1] was 97.2%, the growth [2] was 83.6% and the growth [3] was 62.6%. The growth [4] was 96.2%, the growth [5] was 79.8% and the growth [6] was 100%. It also gave a growth [7] of 97.1%, a growth [8] of 119% and a growth [9] of 80%. The growth [10] was 80.5%.

For `CC1(C)[C@@H](NCO)CC[C@]2(C)[C@H]3C(=O)C=C4[C@@H]5C[C@](C)(CO)CC[C@]5(C)CC[C@@]4(C)[C@]3(C)CC[C@@H]12`, the growth [1] was 94.6%, the growth [2] was 75.5% and the growth [3] was 72%. It also gave a growth [4] of 54.9%, a growth [5] of 107% and a growth [6] of 63.1%. For the same compound, the growth [7] was 59.1%, the growth [8] was 140% and the growth [9] was 70.3%. The growth [10] was 16.5%.

`Nc1nc(Nc2ccccc2)nn1Cc1c(Cl)cccc1Cl` was tested, and the growth [1] was 49.2%, the growth [2] was 20.2% and the growth [3] was 44.5%. For the same compound, the growth [4] was 11.8%, the growth [5] was 53.8% and the growth [6] was 13.9%. For the same compound, the growth [7] was 27.9%, the growth [8] was -3.12% (active) and the growth [9] was 26.5%. It also gave a growth [10] of 18.6%.

`COc1cccc2nc(Nc3ccc(F)c(NC(=O)c4ccc(CN5CCN(C)CC5)c(C(F)(F)F)c4)c3)ccc12` gave a growth [1] of 14.6%, a growth [2] of 13% and a growth [3] of 26.8%. For the same compound, the growth [4] was 5.08% (active), the growth [5] was 50.3% and the growth [6] was 0.664% (active). The growth [7] was -2.36% (active), the growth [8] was 77% and the growth [9] was -3% (active). For the same compound, the growth [10] was -16.5% (active).

In the case of `Cc1noc2c(Cc3ccc([N+](=O)[O-])cc3)nn(CC(=O)N/N=C/c3ccc(Br)cc3)c(=O)c12`, the growth [1] is reported as 116%, the growth [2] is reported as 90.2% and the growth [3] is reported as 81%. The growth [4] was 57.7%, the growth [5] was 112% and the growth [6] was 43.6%. It also gave a growth [7] of 84%, a growth [8] of 121% and a growth [9] of 103%. It also gave a growth [10] of 103%.

Compound `COc1cccc(-c2ccnc(/N=C(\N)Nc3ccc(S(=O)(=O)Nc4nc(C)cc(C)n4)cc3)n2)c1` has a growth [1] of 100%, a growth [2] of 92.7% and a growth [3] of 100%. It also gave a growth [4] of 64.1%, a growth [5] of 111% and a growth [6] of 97.3%. The growth [7] was 80.4%, the growth [8] was 114% and the growth [9] was 98.5%. The growth [10] was 101%.

`CC1CC(c2ccc(N(C)C)cc2)=NN1c1nc(O)c(C2=c3cc(Br)ccc3=NC2=O)s1` (stereo not given) showed a growth [1] of 98.9%, a growth [2] of 61.9% and a growth [3] of 106%. It also gave a growth [4] of 78.3%, a growth [5] of 94.4% and a growth [6] of 92.2%. For the same compound, the growth [7] was 101%, the growth [8] was 103% and the growth [9] was 29.8%. For the same compound, the growth [10] was 70.5%.

In the case of `COc1ccc(CN2[C@@H](C(=O)NCc3ccc(C(=O)NO)cc3)Cc3c([nH]c4ccccc34)[C@@H]2C2CC2)cc1`, the growth [1] is reported as 12.2%, the growth [2] is reported as 28.9% and the growth [3] is reported as 29%. For the same compound, the growth [4] was 40.5%, the growth [5] was 8.46% (active) and the growth [6] was 35.5%. The growth [7] was 22.5%, the growth [8] was -5.06% (active) and the growth [9] was 15%. It also gave a growth [10] of 11%.

With `C/C(=C\CC/C=C(\C)CC/C=C(\C)CC[C@@H](O)C(C)(C)O)CC/C=C(\C)CC[C@@H](O)C(C)(C)O` the growth [1] was 52.1%, the growth [2] was 34.5% and the growth [3] was 12%. For the same compound, the growth [4] was 30.5%, the growth [5] was 64.6% and the growth [6] was 37.5%. For the same compound, the growth [7] was 47.4%, the growth [8] was 73.6% and the growth [10] was 0.465% (active).

In the case of `COc1ccc(CCN2C(=O)/C(=C/c3csc(C#N)n3)SC2=S)cc1OC`, the growth [1] is reported as 85.6%, the growth [2] is reported as 79.8% and the growth [3] is reported as 31.8%. For the same compound, the growth [4] was 15.5%, the growth [5] was 1.31% (active) and the growth [6] was 8.31% (active). The growth [7] was 25.3%, the growth [8] was 80% and the growth [10] was -10.7% (active).

With `O=C1Nc2ccc(Cl)cc2/C1=C/c1ccc(OCc2ccccn2)cc1` the growth [1] was 111%, the growth [2] was 65.7% and the growth [3] was 44.5%. For the same compound, the growth [4] was 59.6%, the growth [5] was 90.1% and the growth [6] was 57%. It also gave a growth [7] of 61.6%, a growth [8] of 45.1% and a growth [9] of 83.2%. For the same compound, the growth [10] was 46.8%.

Compound `O=C(NC(=S)N1CCN(c2ncnc3c2cnn3-c2ccccc2)CC1)c1ccc(Cl)cc1` has a growth [1] of 88.8%, a growth [2] of 62.7% and a growth [3] of 28.3%. It also gave a growth [4] of 40%, a growth [5] of 109% and a growth [6] of 24.5%. It also gave a growth [7] of 27.7%, a growth [8] of 68.4% and a growth [10] of 81.6%.

For `COc1ccc([C@H]2C(C(=O)c3ccc(Cl)cc3)C3(N[C@@H]2c2ccccc2)C(=O)Nc2ccc(Cl)cc23)cc1` (stereo not given in full), the growth [1] was -65.5% (active), the growth [2] was 4.5% (active) and the growth [3] was -86.5% (active). For the same compound, the growth [4] was -1.98% (active), the growth [5] was 9.59% (active) and the growth [6] was 1.5% (active). For the same compound, the growth [7] was 4.6% (active), the growth [8] was 10.4% and the growth [9] was 21.9%. For the same compound, the growth [10] was 12.1%.

`Nc1cccnc1/C=N/NC(=S)NCCNC(=O)c1ccc(-n2nc(-c3ccccc3O)nc2-c2ccccc2O)cc1` was tested, and the growth [1] was -4.94% (active), the growth [2] was 2.53% (active) and the growth [3] was 5.7% (active). The growth [4] was -3.95% (active), the growth [5] was 12.3% and the growth [6] was 2.89% (active). For the same compound, the growth [7] was 4.97% (active), the growth [8] was 73.7% and the growth [9] was -6.46% (active). For the same compound, the growth [10] was 11.8%.

For `Brc1ccc(N/N=C/c2c[nH]c3ccccc23)nc1`, the growth [1] was 83.6%, the growth [2] was 24.4% and the growth [3] was 15.3%. The growth [4] was 2.76% (active), the growth [5] was 70% and the growth [6] was 27.5%. The growth [7] was 25.9%, the growth [8] was 43% and the growth [9] was 6.57% (active). It also gave a growth [10] of 18%.

`CC1(c2ccccc2)NC(=O)N(CC(=O)Nc2ccc(C(=O)/C=C/c3ccccc3)cc2)C1=O` (stereo not given) gave a growth [1] of 75.3%, a growth [2] of 58.2% and a growth [3] of 68.7%. It also gave a growth [4] of 52.9%, a growth [5] of 92.1% and a growth [6] of 60.3%. It also gave a growth [7] of 61.9%, a growth [8] of 104% and a growth [9] of 35.7%. For the same compound, the growth [10] was 22.9%.

In the case of `COc1cc(/C=C/C(=O)c2ccc(S(=O)(=O)NCCNc3nc(Nc4ccc(F)cc4)nc(N(C)C)n3)cc2)cc(OC)c1OC`, the growth [1] is reported as 98.4%, the growth [2] is reported as 48.4% and the growth [3] is reported as -32.1% (active). The growth [4] was 40.2%, the growth [5] was 66.3% and the growth [6] was -49% (active). For the same compound, the growth [7] was 20.1%, the growth [8] was 81.3% and the growth [9] was 8.16% (active). The growth [10] was 8.5% (active).

`COC(=O)C(Cc1ccc(O)c(O)c1)NC(=O)C(CSC/C=C(\C)CCCC(C)CCCC(C)CCCC(C)C)NC(C)=O` (stereo not given) gave a growth [1] of 74.5%, a growth [2] of 47% and a growth [3] of 26.3%. The growth [4] was 43.7%, the growth [5] was 45.3% and the growth [6] was 31.4%. The growth [7] was 28.4%, the growth [8] was 102% and the growth [10] was 7.78% (active).

In the case of `CN(C)CCNC(=O)OCCCCOc1cc(O)c2c(=O)cc(-c3ccccc3)oc2c1`, the growth [1] is reported as -59.7% (active), the growth [2] is reported as 11.7% and the growth [3] is reported as -9.43% (active). The growth [4] was -91.2% (active), the growth [5] was 0.634% (active) and the growth [6] was -97.5% (active). For the same compound, the growth [7] was -39.1% (active), the growth [8] was -76.4% (active) and the growth [9] was -5.67% (active). For the same compound, the growth [10] was -42.1% (active).

Compound `CC(C)C1=C[C@@]23CC[C@@H]4[C@](C)(CCC[C@]4(C)C(=O)NCc4ccccc4)[C@H]2C[C@@H]1[C@H]1C(=O)OC(=O)[C@H]13` has a growth [1] of 47%, a growth [2] of 33.9% and a growth [3] of 52.1%. It also gave a growth [4] of 43.4%, a growth [5] of 44.9% and a growth [6] of 25.7%. The growth [7] was 77.1%, the growth [8] was 85.2% and the growth [9] was 16.7%. It also gave a growth [10] of 15.5%.

`O=C(NO)c1ccc(CNC(=O)[C@H]2Cc3c([nH]c4ccccc34)[C@H](c3ccccc3)N2)cc1` was tested, and the growth [1] was 9.61% (active), the growth [2] was 44.8% and the growth [3] was 46.7%. For the same compound, the growth [4] was 46.3%, the growth [5] was 30.9% and the growth [6] was 70.8%. It also gave a growth [7] of 78.3%, a growth [8] of 23.2% and a growth [9] of 22.2%. For the same compound, the growth [10] was 12.7%.

For `COc1ccc(C(=O)/C=C/c2cc(F)cc(C(F)(F)F)c2)cc1S(N)(=O)=O`, the growth [1] was 12.8%, the growth [2] was 7.02% (active) and the growth [3] was -69.1% (active). For the same compound, the growth [4] was -92.7% (active), the growth [5] was -12.4% (active) and the growth [6] was -100% (active). The growth [7] was -85.7% (active), the growth [8] was 88.2% and the growth [9] was 4.86% (active). For the same compound, the growth [10] was 1.63% (active).

In the case of `O=C(Nc1nc2ccc([N+](=O)[O-])cc2s1)Nc1cc(Cl)ccc1I`, the growth [1] is reported as -62.1% (active), the growth [2] is reported as -23.7% (active) and the growth [3] is reported as -16.8% (active). For the same compound, the growth [4] was -18.3% (active), the growth [5] was -4.54% (active) and the growth [6] was -3.53% (active). The growth [7] was -24.7% (active), the growth [8] was -16.8% (active) and the growth [9] was -36.8% (active). For the same compound, the growth [10] was -44.6% (active).

`CCOC(=O)C1NN(c2ccc(S(N)(=O)=O)cc2)c2nc3nc(-c4cccs4)cc(-c4cccs4)c3c(=O)n21` (stereo not given) gave a growth [1] of 101%, a growth [2] of 91.8% and a growth [3] of 90.2%. For the same compound, the growth [4] was 82.9%, the growth [5] was 100% and the growth [6] was 64.9%. For the same compound, the growth [7] was 59.1%, the growth [8] was 120% and the growth [10] was 78.7%.
